In PubChem BioAssay (Tox21) one finds Potency and outcome data, which are given here for six molecules.

Structures are written as SMILES. Where “and” joins values, the source holds several entries; their conditions need not be identical. Equal entries are not always repeated. Results filed as inconclusive are left out. A structure can be active in one record and inactive in another. Calls of active or inactive are those of the source. Unless noted, the call rests on the fitted dose curve; in most records, active means well fitted curve in the direction sought with a large enough effect in the repeat runs; inconclusive means weak or mixed curves; inactive means no such curve, though single readings can be large; an effect the other way counts as inactive or inconclusive.

Assay [1] is described as follows: qHTS assay to identify small molecule antagonists of the estrogen receptor alpha (ER-alpha) signaling pathway using the BG1 cell line in the presence of 0.1 nM 17-beta-estradiol - cell viability counter screen (AID 1259241). Further: nearly all actives have a fitted effect of over 40% in size. Further: potency means the concentration at half of the fitted maximal effect. The method, boiled down: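 VM7Luc4E2 cells (endogenous ER-alpha, 4×ERE-luciferase), hormone-starved 5 days in charcoal-stripped FBS, were treated with compounds plus 0.1 nM 17beta-estradiol for 22 hr at 37C; viability read in same wells as CellTiter-Fluor live-cell protease fluorescence.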

The nature of assay [2]: qHTS assay to identify small molecule HDAC inhibitors (AID 1259364).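 Further: wild-type HCT-116 cells with endogenous class I/II HDAC activity; top concentration of the series differs between compounds; nearly all actives have a fitted effect of over 45% in size.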 The method, boiled down:
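Read-out: luminescence of HDAC-Glo I/II reagent, 30 min RT, reflecting class I/II deacetylase activity in whole HCT-116 cells pre-exposed 2 h to DMSO-dissolved compounds.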
For orientation: Quantitative high-throughput screening tests each substance at several concentrations.

A short description of assay [3]: qHTS assay to identify small molecule HDAC inhibitors - cell viability counter screen (AID 1259365). Further: nearly all actives have a fitted effect of over 50% in size. Further: potency means the concentration at half of the fitted maximal effect. The method, boiled down:
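Wild-type HCT-116 cells were seeded at 1,500 per well, incubated overnight at 37 C, then exposed to compounds in DMSO for 2hr. Viability was read by CellTiter-Glo luminescence after 30min at room temperature.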

Assay [4] in a line: qHTS assay to identify small molecule agonists of the sonic hedgehog signaling (Shh) pathway - cell viability counter screen (AID 1259366). Further: nearly all actives have a fitted effect of over 50% in size. Further: potency means the concentration at half of the fitted maximal effect. The method, boiled down:
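NIH/3T3-derived 3T3 Gli1-Luc cells (stable Gli1-responsive firefly luciferase reporter) were seeded, rested 4 hr at 37 C/5% CO2, then exposed to compounds in DMSO for 24 hr; viability was read by CellTiter-Fluor fluorescence in the same wells.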

Assay [5] in a line: qHTS assay to identify small molecule antagonists of the sonic hedgehog signaling (Shh) pathway - cell viability counter screen (AID 1259367). Further: nearly all actives have a fitted effect of over 55% in size. Further: potency means the concentration at half of the fitted maximal effect. The method, boiled down: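 Seed 3T3 Gli1-Luc cells at 2,000 per well; incubate 4 hr; add compound in DMSO, then conditioned medium; incubate at 37C with 5% CO2; add CellTiter-Fluor after 23 hr; read fluorescence 1 hr later.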
A short description of assay [6]: qHTS assay to identify small molecule agonists of the sonic hedgehog signaling (Shh) pathway (AID 1259368; calls by dose curve; further: series mostly up to about 92 µM; nearly all actives have a fitted effect of over 15% in size). The method, boiled down:
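A Gli1 transcriptional response element controlled firefly luciferase in 3T3Gli1-Luc cells. Compounds and a positive control were added 4 hr after plating, and cells were incubated a further 24 hr at 37 C before luminescence detection.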

A short description of assay [7]: qHTS assay to identify small molecule antagonists of the sonic hedgehog signaling (Shh) pathway (AID 1259369; calls by dose curve; further: nearly all actives have a fitted effect of over 45% in size; further: potency means the concentration at half of the fitted maximal effect). The method, boiled down: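 For antagonist detection, the reporter line received test compounds together with conditioned medium, incubated 24hr at 37 C, 5% CO2, then luminescence was recorded following 30min room-temperature luciferase reagent incubation.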

The target in assay [8] is Estrogen receptor beta (Homo sapiens) (UniProt Q92731). Put plainly: qHTS assay to identify small molecule agonists of the estrogen receptor beta (ER-beta) signaling pathway (AID 1259377; active means well fitted activation curve with a large enough effect in the signal ratio in the repeat runs, not every such curve was filed as active; the % refers to the signal ratio). The method, boiled down: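 ER-beta-UAS-bla HEK293T (GripTite) cells carrying a UAS-driven beta-lactamase reporter, in medium with 2% charcoal-stripped FBS, were exposed to compounds for 16 hr at 37C; LiveBLAzer B/G FRET substrate was then added and fluorescence read after 2 hours at room temperature.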
Sequence of Estrogen receptor beta (Homo sapiens) (Q92731 whole entry, looked up): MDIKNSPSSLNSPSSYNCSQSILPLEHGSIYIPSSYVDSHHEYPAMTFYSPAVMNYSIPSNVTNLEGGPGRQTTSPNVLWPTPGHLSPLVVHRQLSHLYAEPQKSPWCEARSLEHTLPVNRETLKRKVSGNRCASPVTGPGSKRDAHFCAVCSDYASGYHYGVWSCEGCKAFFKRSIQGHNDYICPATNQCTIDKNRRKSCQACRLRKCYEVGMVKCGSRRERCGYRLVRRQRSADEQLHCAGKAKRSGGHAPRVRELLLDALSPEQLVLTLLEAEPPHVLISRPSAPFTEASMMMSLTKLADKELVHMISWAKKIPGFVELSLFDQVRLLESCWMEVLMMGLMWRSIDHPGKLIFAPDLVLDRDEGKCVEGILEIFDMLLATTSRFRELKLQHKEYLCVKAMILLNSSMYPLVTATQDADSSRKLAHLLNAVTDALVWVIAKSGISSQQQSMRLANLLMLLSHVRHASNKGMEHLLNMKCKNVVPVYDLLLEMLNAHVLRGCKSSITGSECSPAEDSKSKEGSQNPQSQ

The target is the same in assay [9]. Put plainly: qHTS assay to identify small molecule antagonists of the estrogen receptor beta (ER-beta) signaling pathway (AID 1259378; active means well fitted inhibition curve with a large enough effect in the signal ratio in the repeat runs, not every such curve was filed as active; the % refers to the signal ratio). The method, boiled down:
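ER-beta-UAS-bla HEK293T cells in 2% charcoal-stripped FBS medium treated with compound plus 1nM final 17-beta-estradiol for 16 hr at 37C. Beta-lactamase reporter read by FRET substrate fluorescence after 2 hours at room temperature.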

Assay [10] is described as follows: qHTS assay to identify small molecule agonists of the estrogen receptor beta (ER-beta) signaling pathway - cell viability counter screen (AID 1259380). Further: nearly all actives have a fitted effect of over 30% in size. Further: potency means the concentration at half of the fitted maximal effect. The method, boiled down: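 CellTiter-Glo read, 30 min RT, same wells as bla assay; cells ER-beta-UAS-bla HEK293T; 16 hr compound, 37C; medium 2% charcoal-stripped FBS.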
Assay [11] is described as follows: qHTS assay to identify small molecule antagonists of the estrogen receptor beta (ER-beta) signaling pathway - cell viability counter screen (AID 1259382). Further: nearly all actives have a fitted effect of over 55% in size. Further: potency means the concentration at half of the fitted maximal effect. The method, boiled down: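 In this multiplexed counter screen, cells were seeded at 2,000 per well in medium with 2% charcoal-stripped FBS and incubated 6 hr before compound and 1nM final E2 were added. Sixteen hours later, ATP-based luminescence reported viability.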

Assay [12] deals with Estrogen receptor (Homo sapiens) (UniProt P03372). Put plainly: qHTS assay to identify small molecule agonists of the estrogen receptor alpha (ER-alpha) signaling pathway in the presence of an antagonist (AID 1259383; calls by dose curve; further: top concentration of the series differs between compounds; nearly all actives have a fitted effect of over 15% in size). The method, boiled down: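 Stably transfected VM7Luc4E2 reporter cells, kept 5 days in charcoal-stripped serum, received ICI-182,780 at 10.0nM final before compound addition. Following 22hr incubation at 37C and 5% CO2, luciferase signal was read by luminescence.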
Sequence of Estrogen receptor (Homo sapiens) (P03372 whole entry, looked up): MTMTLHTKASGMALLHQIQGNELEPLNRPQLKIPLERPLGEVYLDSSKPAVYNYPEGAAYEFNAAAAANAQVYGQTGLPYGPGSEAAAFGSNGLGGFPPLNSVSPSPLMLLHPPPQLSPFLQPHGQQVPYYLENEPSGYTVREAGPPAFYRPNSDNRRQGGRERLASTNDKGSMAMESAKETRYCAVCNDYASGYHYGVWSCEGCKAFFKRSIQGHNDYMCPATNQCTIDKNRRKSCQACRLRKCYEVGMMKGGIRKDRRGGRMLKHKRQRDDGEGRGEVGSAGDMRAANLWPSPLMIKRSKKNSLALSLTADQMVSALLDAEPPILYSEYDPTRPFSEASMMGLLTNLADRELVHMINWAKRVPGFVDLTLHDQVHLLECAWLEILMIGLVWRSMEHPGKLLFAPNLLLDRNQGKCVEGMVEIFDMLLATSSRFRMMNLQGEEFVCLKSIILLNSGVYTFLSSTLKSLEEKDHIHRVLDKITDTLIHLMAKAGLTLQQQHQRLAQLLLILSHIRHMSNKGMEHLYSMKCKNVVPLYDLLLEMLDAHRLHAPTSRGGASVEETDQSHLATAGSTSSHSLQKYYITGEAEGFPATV

Assay [13] in a line: qHTS assay to identify small molecule agonists or antagonists of the thyroid stimulating hormone receptor (TSHR) signaling pathway - wild type cell line counter screen (AID 1259384; calls by dose curve). The method, boiled down: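 Wild-type Hek293 cells, 800/well, 18 h at 37C, then compound with Ro20-1724 for 30 min RT. cAMP by HTRF (cAMP-d2/anti-cAMP cryptate), 1 h RT, fluorescence read. 15 concentrations, triplicates.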

In assay [14] the target is Thyrotropin receptor (Homo sapiens) (UniProt P16473). The assay can be described thus: qHTS assay to identify small molecule antagonists of the thyroid stimulating hormone receptor (TSHR) signaling pathway (AID 1259385; calls by dose curve; further: nearly all actives have a fitted effect of over 20% in size; further: potency means the concentration at half of the fitted maximal effect). The method, boiled down:
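TSHR-HEK293 cells (800/well) plated 18 h, then compounds with Ro20-1724 and TSH at 1.5 ng/mL final, 30 min at room temperature. cAMP quantified by HTRF (cAMP-d2/anti-cAMP-cryptate, 1 h); 15 concentrations in triplicate.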

The nature of assay [15]: qHTS assay to identify small molecule phospholipidosis (PLD) inducers (AID 1259344; active means well fitted curve in the direction sought with a large enough effect; an effect the other way counts as inactive or inconclusive). The method, boiled down:
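Quantitative HTS in HepG2: compound plus LipidTOX Red dye for 24 h, paraformaldehyde fixation with Hoechst 33342, widefield high-content imaging; amiodarone as positive and DMSO as negative control.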

Assay [16] can be described thus: qHTS assay to identify small molecule agonists of the androgen receptor (AR) signaling pathway in the presence of an antagonist - cell viability counter screen (AID 1259379). Further: nearly all actives have a fitted effect of over 25% in size. Further: potency means the concentration at half of the fitted maximal effect. The method, boiled down: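 Seed MDA-kb2 at 3,000 cells/well; incubate 5 hr, 37C, 0% CO2. Add nilutamide to 3.0uM final, then pin compounds at 15 concentrations. Incubate 16 hr. Add CellTiter-Fluor at 15 hr, read fluorescence after 1 hr.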

In assay [17] the target is Estrogen receptor (Homo sapiens) (UniProt P03372). The assay can be described thus: qHTS assay to identify small molecule antagonists of the estrogen receptor alpha (ER-alpha) signaling pathway using the BG1 cell line in the presence of 0.1 nM 17-beta-estradiol (AID 1259244). Further: potency means the concentration at half of the fitted maximal effect; nearly all actives have a fitted effect of over 50% in size. The method, boiled down: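 Estradiol at 0.1 nM (final) stimulates the endogenous ER-alpha of VM7Luc4E2 cells carrying an ERE-driven luciferase; compounds are co-incubated 22 h at 37C and luciferase output quantified by luminescence.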

Sequence of Thyrotropin receptor (Homo sapiens) (P16473 whole entry, looked up): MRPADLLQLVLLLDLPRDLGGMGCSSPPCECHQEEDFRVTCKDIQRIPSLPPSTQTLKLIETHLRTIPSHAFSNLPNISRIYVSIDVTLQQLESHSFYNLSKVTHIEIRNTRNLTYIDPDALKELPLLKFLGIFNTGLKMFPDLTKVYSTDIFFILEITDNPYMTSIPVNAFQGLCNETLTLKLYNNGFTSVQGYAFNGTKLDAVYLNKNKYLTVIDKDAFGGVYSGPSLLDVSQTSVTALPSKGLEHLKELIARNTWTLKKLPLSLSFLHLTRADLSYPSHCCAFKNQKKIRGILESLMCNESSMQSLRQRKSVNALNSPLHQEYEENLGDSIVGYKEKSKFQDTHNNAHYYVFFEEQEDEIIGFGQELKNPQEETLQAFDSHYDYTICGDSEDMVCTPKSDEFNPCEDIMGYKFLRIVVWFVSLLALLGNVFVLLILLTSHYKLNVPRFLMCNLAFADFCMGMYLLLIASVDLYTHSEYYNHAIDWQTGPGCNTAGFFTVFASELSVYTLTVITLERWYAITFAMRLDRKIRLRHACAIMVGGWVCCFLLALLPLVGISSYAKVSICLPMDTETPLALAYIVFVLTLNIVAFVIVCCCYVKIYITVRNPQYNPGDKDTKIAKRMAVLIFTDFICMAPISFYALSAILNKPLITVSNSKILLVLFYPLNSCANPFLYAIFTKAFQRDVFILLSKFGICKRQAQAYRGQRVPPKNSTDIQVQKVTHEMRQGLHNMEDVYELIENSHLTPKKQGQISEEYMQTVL

As to `C[n+]1ccn(Cc2ccccc2)c1`, the Potency result in assay [1], in assay [2], in [3], in assay [4], in [5] and in assay [6] was “inactive” in each case. Besides, the Potency entry in [7], in assay [8], in assay [9], in assay [10], in [11] and in assay [12] was “inactive” throughout. Moreover, in [14], the Potency result is “inactive”. Also, the call in assay [13] was inactive.

Take `CC(C)(C)C(=O)OCOC(=O)[C@@H]1N2C(=O)[C@@H](NC(=O)[C@H](N)c3ccccc3)[C@H]2SC1(C)C`: the Potency entry in assay [1], in assay [15], in assay [2], in assay [3], in assay [4] and in assay [5] was “inactive” each time. Moreover, the Potency entry in assay [6], in assay [8], in assay [9], in [16], in assay [10] and in [11] was “inactive” each time. In addition, the Potency result in assay [12] was “inactive”. The molecule was classed as inactive in assay [13].

`NC(=NCCCCCCN=C(N)/N=C(\N)Nc1ccc(Cl)cc1)/N=C(\N)Nc1ccc(Cl)cc1`: the Potency result in assay [1], in assay [15], in [2], in assay [6] and in [14] was “inactive” each time. Besides, the Potency in assay [3] was 44.1 µM (active) and 60.8 µM (active) and inactive; in [4], 48.1 µM (active) and 24.8 µM (active) and 54.2 µM (active); in assay [5], 60.6 µM (active) and 43 µM (active) and inactive; in assay [7] it was 21.5 µM (active) and 27.2 µM (active) and 19.2 µM (active); in assay [16] it was 62.2 µM (active) and 60.8 µM (active) and inactive; in assay [11] it was 60.6 µM (active) and 48.3 µM (active) and 44.1 µM (active). For the same molecule, the result in [13] was inactive.

For the molecule `CC(C)CCCCCCCCCCCCCCC(=O)O`, the Potency result in [1], in assay [2], in assay [3], in [4], in assay [5] and in assay [6] was “inactive” throughout. Besides, the Potency entry in [7], in assay [8], in assay [9], in assay [16] and in assay [11] was “inactive” each time. Besides, the Potency in assay [10] is 54.5 µM (active).

As to `Cc1ccc(O)c(C(C)(C)C)c1`, the Potency result in assay [1], in assay [2], in assay [3], in [4], in assay [5] and in [6] was “inactive” each time. Moreover, the Potency entry in assay [16], in assay [11] and in [14] was “inactive” each time. In assay [13], the molecule was called inactive.

As for `O=c1[nH]sc2ccccc12`, the Potency in assay [1] is 61.1 µM (active); in assay [17], 54.5 µM (active); in assay [4] it was 13.7 µM (active); in assay [5], 17.2 µM (active); in [10], 19.3 µM (active); in assay [11] it was 27.3 µM (active). Besides, in assay [14], the Potency was 68.6 µM (active). Also, the Potency entry in assay [3], in [6], in assay [8] and in assay [12] was “inactive” each time. Also, the result in [13] was inactive.
